Source: PubChem BioAssay (National Center for Advancing Translational Sciences (NCATS))
Compounds with a hit are over-represented: about 7.4% of the library has one in this group of screens.
NPC1 prom act = qHTS Assay for NPC1 Promoter Activators. Potency, µM (doses to about 9.22 µM), for inactives: at the top dose activation, usual class: activators. AID 485313, 2010. 320,000 tested, 2.4% active. Huh7 NPC1 promoter luciferase reporter, 24 h; note: % of control where 0% means no effect; nearly all actives have a fitted effect of over 60% in size
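Quantitative HTS used a cell-based reporter: Huh7 cells stably bearing the NPC1 promoter upstream of luciferase were treated with compounds for 24 h, and promoter activation was read as luminescence.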
ELG1 genotoxic = qHTS screen for small molecules that induce genotoxicity in human embryonic kidney (HEK293T) cells expressing luciferase-tagged ELG1. HEK293T ELG1-luciferase reporter, luminescence, 16 h. Potency, µM (highest dose often 46 µM), without a hit: top-dose activity change, positive = activation, most hits filed as activators. 330,000 tested, 1.3% active; note: % of control where 0% means no effect; nearly all actives have a fitted effect of over 60% in size
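DMSO vehicle served as control against compound-treated ELG1-luciferase HEK293T cells; exposure lasted 16 hr at 37 °C and 5% CO2, followed by ONE-Glo luminescence detection after 30 min.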
FLuc modulator = qHTS profiling assay for firefly luciferase inhibitor/activator using purifed enzyme and Km concentrations of substrates (counterscreen for miR-21 project); purified FLuc, Km substrates, luminescence inhibition; Potency, µM (top dose mostly 57.5 µM), inactives show at the highest dose activity change, negative = inhibition, actives largely listed as inhibitors; 360,000 tested, 6.9% active; AID 588342, 2011;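 note: plate controls were vehicle for no effect and reference inhibitor for full effect; nearly all actives have a fitted effect of over 55% in size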
Target sequence (P08659 whole entry, looked up): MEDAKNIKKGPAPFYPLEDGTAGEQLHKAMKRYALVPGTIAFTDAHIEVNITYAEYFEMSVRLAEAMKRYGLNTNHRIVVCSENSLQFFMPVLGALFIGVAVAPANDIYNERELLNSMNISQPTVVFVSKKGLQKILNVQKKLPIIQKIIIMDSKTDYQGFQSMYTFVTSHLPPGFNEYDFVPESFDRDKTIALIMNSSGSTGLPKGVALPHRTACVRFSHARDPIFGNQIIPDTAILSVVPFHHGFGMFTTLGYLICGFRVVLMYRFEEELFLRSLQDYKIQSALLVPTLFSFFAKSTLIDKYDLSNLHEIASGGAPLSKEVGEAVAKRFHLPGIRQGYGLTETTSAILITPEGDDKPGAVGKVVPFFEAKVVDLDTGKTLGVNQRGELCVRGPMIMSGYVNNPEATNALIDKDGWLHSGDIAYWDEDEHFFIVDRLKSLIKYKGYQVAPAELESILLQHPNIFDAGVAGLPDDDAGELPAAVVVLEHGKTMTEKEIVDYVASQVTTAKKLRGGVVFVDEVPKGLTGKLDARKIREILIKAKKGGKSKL
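Purified P. pyralis luciferase (10nM final) with 10uM D-luciferin and 10uM ATP (Km levels) in 50mM Tris acetate pH 7.5, 10mM Mg acetate, 0.01% Tween-20, 0.05% BSA; qHTS 6-point titration, ~60 µM downward; luminescence read.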
Rab9 promoter act = qHTS Assay for Rab9 Promoter Activators; Huh7 Rab9 promoter-luciferase reporter, luminescence, 24 h; 320,000 tested, 2.8% active; Potency, µM (top dose mostly 9.22 µM), for inactives: top-dose activation, negative = inhibition, actives largely listed as activators; AID 485297, 2010; note: % of control where 0% means no effect; nearly all actives have a fitted effect of over 60% in size
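Luciferase signal after 10 min detection reagent at ambient indicates Rab9 promoter upregulation; stably transfected Huh7 cells were treated 24 h with compound in DMSO at 37 °C, 5% CO2.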
SMN2 splice enh = qHTS Assay for Enhancers of SMN2 Splice Variant Expression; HEK293 SMN2-luciferase splicing reporter, luminescence, 30-36 h; Potency, µM (highest dose often 46.1 µM), for the others: at the top dose activity change, positive = activation, most hits filed as activators; 210,000 tested, 2.8% active; AID 1458, 2008; note: % of control where 0% means no effect; nearly all actives have a fitted effect of over 55% in size
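qHTS luciferase splicing reporter: luminescence rises when SMN2 exon 7 is included in transfected HEK293 cells. Compound exposure lasted 30-36 h at 37C, with 4.5 mM final sodium butyrate as control, followed by a ONE-Glo read.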
Active calls of the source: *; ? = inconclusive; . = no result shown; [ ] = dose if it differs, or a comment. Calls come from the whole dose curve; as a rule, active = well fitted curve in the direction sought with a large enough effect; inconclusive = small, poorly fitted or top-dose-only effect, or another doubt; inactive = no such curve, though single readings can be large; an effect the other way counts as inactive or inconclusive. Potency is the fitted concentration of half-maximal effect.

SMILES	NPC1 prom act	ELG1 genotoxic	FLuc modulator	Rab9 promoter act	SMN2 splice enh
Cn1nc(CSc2ccccc2)c(C=O)c1Cl	15.9%	5.4%	?	22.2%	1.2%
N#C/C(=N/Nc1ccc([N+](=O)[O-])cc1)C(=N)N1CCCCC1	1µM*	?	9.53µM*	0.562µM*	3.16µM*
O=C(NC(=S)Nc1ccc(CN2CCCCC2)cc1)c1cc2ccccc2o1	3.16µM*	2.2%	-2.6%	-0.8%	.
CN1CCc2c(sc(/N=C/c3c[nH]c4ccccc34)c2C#N)C1	17.0%	?	1.35µM*	2.82µM*	.
Cc1ccc(Nc2nc3ccccc3n3cnnc23)cc1C	1.12µM*	9.8%	?	?	.
O=C(N/N=C/c1ccc(OC(F)F)cc1)C1=COCCO1	3.16µM*	?	8.49µM*	2µM*	11.2µM*
O=c1nc(N/N=C/c2c[nH]c3ccccc23)cn[nH]1	2.51µM*	10.3µM*	12µM*	2µM*	.
COc1cccc(-c2nn(-c3ccc(C)cc3)cc2C(=O)N(C)CC(=O)Nc2cccc(F)c2)c1	-3.3%	-12.9%	8.49µM*	-6.9%	.
Cc1ccc(-c2cc(C(=O)N/N=C/c3ccco3)[nH]n2)cc1	-0.9%	8.7%	21.3µM*	14.6%	15.8%
Cc1ccc(NC(=O)CSc2nnc(C(F)(F)F)n2C)cc1[N+](=O)[O-]	-1.7%	4.5%	-2.5%	-0.9%	-2.3%
COc1cccc(NC(=O)c2ccc3nsnc3c2)c1	?	?	12µM*	?	.
COc1cccc(/C=C2\NC(=O)NC2=O)c1O	29.2%	?	7.57µM*	26.3%	.
O=C1CC(c2ccccc2)=Nc2ccc(Br)cc2N1	2.4%	-0.7%	-4.8%	1.3%	-3.5%
Cc1ccc2[nH]c(-c3ccccc3)cc(=O)c2c1	?	?	1.69µM*	?	11.2µM*
CC(C)n1c(/C=C/c2ccccc2)nc2ccccc21	?	?	2.39µM*	?	11.2µM*
COc1cc2ccccc2cc1C(=O)NC(=S)Nc1ccc(C(=O)O)cc1	26.4%	12.5%	?	?	.
O=C(Nc1nc2cc3c(cc2s1)OCCO3)c1ccc(N2C(=O)CCC2=O)cc1	?	4.8%	?	11.5%	.
O=c1oc(-c2cccs2)nc2sc3c(c12)CCCCC3	?	0.9%	1.2µM*	?	15.8µM*
COc1ccc(CCNC(=O)CCS(=O)(=O)c2cc3c(cc2Cl)NC(=O)CO3)cc1OC	.	.	-6.5%	.	.
COc1ccccc1NC(=O)c1ccc(NC(=O)COC(=O)C2(C)CC2(Cl)Cl)cc1 (stereo not drawn)	1.3%	-11.3%	7.7%	0.1%	3.2%
Cc1cccc(NC(=O)CSc2nc(-c3cccs3)cc(C(F)(F)F)c2C#N)c1	.	.	-6.5%	.	19.0%
O=C(COc1ccc(S(=O)(=O)N2CCOCC2)cc1Cl)NCC1CCCO1 (stereo not drawn)	1.0%	-1.6%	-2.2%	-3.4%	.
Cc1noc(C)c1-c1ccc2ncnc(NC3CC3)c2c1	.	.	.	.	7.94µM*
CCCCC(CC)COCC1CO1 (stereo not drawn)	.	.	.	.	0.1%
COc1cc(OC)cc(C(=O)Nc2ccc(-c3nc4cc(C(C)C)ccc4o3)cc2)c1	.	.	10.7µM*	.	-28.7%
SMILES	NPC1 prom act	ELG1 genotoxic	FLuc modulator	Rab9 promoter act	SMN2 splice enh
Cc1ccc(NC(=O)c2ccc3nc[nH]c3c2)nc1	3.0%	10.3%	1.5%	0.9%	.
O=C(COC(=O)Cc1ccsc1)Nc1cccc(F)c1	-2.0%	0.8%	-13.6%	-0.8%	.
COc1ccc(C2C(=O)N(C3CCC(C)CC3)CC(=O)N2Cc2ccc(C)cc2)cc1OC (stereo not drawn)	.	.	-7.1%	.	.
Nc1ccccc1C(=O)Nc1cccc(C(=O)O)c1	?	3.5%	2.69µM*	2.24µM*	16.6%
CCc1ccc(C2C(C(=O)Nc3ccc(Cl)cc3)=C(C)Nc3ncnn32)cc1 (stereo not drawn)	.	.	-5.8%	.	-6.2%
COCCNC(=O)Cn1cc(/C=N/NC(=O)c2ccc(Oc3ccc(O)cc3)cc2)c2ccccc21	-0.3%	-7.2%	10.7µM*	-1.9%	-6.7%
Cc1cc(/C=N/NC(=O)C(O)(c2ccccc2)c2ccccc2)c(C)n1-c1ccccc1	-3.7%	-3.0%	?	-1.1%	?
CC(=O)Nc1cccc(OCC(=O)Nc2sccc2C(N)=O)c1	2.51µM*	?	8.49µM*	1.12µM*	.
Cc1ccc(C=Nc2ccc(N(C)C)cc2)o1	6.7%	20.6µM*	0.269µM*	8.0%	-7.3%
Cc1ccc(/C=N/NC(=O)c2cccc([N+](=O)[O-])c2)o1	2.2%	-0.7%	-4.0%	0.8%	-21.8%
O=C(COC(=O)c1ccccc1O)NNC(=O)c1ccc(Br)cc1	-2.1%	-0.7%	-1.2%	-4.5%	.
CCc1nnc(NS(=O)(=O)c2ccc(NC(=O)c3ccccc3)cc2)s1	-3.7%	-0.1%	?	-2.5%	.
O=c1cc(-c2ccc(Cl)cc2)[nH]c2ccccc12	8.9%	0.4%	-16.2%	2.1%	.
O=C(Nc1ccc2c(c1)CCC2)c1cc2ccccc2o1	1.26µM*	1.64µM*	1.35µM*	1.26µM*	12.6µM*
CCc1nn2c(=O)cc(COC(=O)C(c3ccccc3)c3ccccc3)nc2s1	.	.	7.1%	.	.
O=C(O)c1cccc(Cn2c(Cl)c(/C=N/NC(=O)c3ccccc3O)sc2=O)c1	1.7%	0.7%	19µM*	4.2%	.
CCc1ccc(-c2cc(C(=O)O)c3ccccc3n2)s1	2µM*	16.5%	0.536µM*	1.41µM*	.
Cc1cc(C(=O)NCCc2ccc(S(N)(=O)=O)cc2)no1	-1.0%	1.9%	-0.2%	4.1%	.
O=C(NC(=S)Nc1cccnc1)c1cc2ccccc2o1	22.4%	?	6.75µM*	26.0%	.
Cc1ccc(/C=C/c2nnc(-c3cccs3)o2)cc1	0.355µM*	?	1.69µM*	0.891µM*	10µM*
CCOc1c2ccc(C(=O)NCCc3cccs3)cc2nn1CC	?	?	23.9µM*	3.55µM*	14.1µM*
O=C(Nc1ccc(CSc2ccccc2)cc1)c1ccco1	2.82µM*	7.3µM*	2.69µM*	3.98µM*	.
CCCCCc1ccc(-c2ccc(C(=O)Oc3ccc(C(=O)OC)cc3)cc2)nc1	.	.	12µM*	.	-46.3%
COc1ccc2c(n1)Sc1nc3ccccc3nc1N2	?	8.2µM*	2.13µM*	2.24µM*	.
Cc1ccccc1C(=O)Nc1ccc(C(=O)N/N=C/c2ccccn2)cc1	-3.3%	0.0%	-3.7%	-0.1%	.
CCn1c(=N)n(CCOc2ccc(Br)cc2)c2ccccc21	.	.	0.8%	.	.
C=CCn1c(C)cc(C(=O)CSc2nnc(NCc3ccccc3)s2)c1C	6.7%	13.5%	16.9µM*	10.9%	3.0%
